Assay results from PubChem BioAssay (NCI).
Compounds without any hit were thinned out: in the full panel of roughly 83,000, 20% have a hit.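 Growth was measured after 48 h exposure to one concentration of compound in 96-well plates. Values under 10 count as active.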 Unmarked numbers belong to inactive results. The source made the active and inactive calls.

Tests used:
Test in all cases: NCI-60 one-dose screen, 48 h (100 = growth as untreated, 0 = no growth, -100 = all killed)
Conditions in all cases: 10 µM unless noted
[1] = test system: NCI-H23 lung
[2] = test system: NCI-H226 lung
[3] = test system: NCI-H322M lung
[4] = test system: HOP-62 NSCLC
[5] = test system: NCI-H460 lung
[6] = test system: HOP-92 NSCLC
[7] = test system: NCI-H522 lung
[8] = test system: A549/ATCC NSCLC
[9] = test system: 786-0 renal
[10] = test system: COLO 205 colon
[11] = test system: DU-145 prostate
[12] = test system: K-562 leukemia
[13] = test system: MALME-3M melanoma
[14] = test system: MDA-MB-231 breast
[15] = test system: RXF 393 renal
[16] = test system: SF-268 CNS
[17] = test system: SF-295 CNS
[18] = test system: SF-539 CNS
[19] = test system: UACC-257 melanoma
[20] = test system: M14 melanoma

| Compound | growth [1] | growth [2] | growth [3] | growth [4] | growth [5] | growth [6] | growth [7] | growth [8] | growth [9] | growth [10] | growth [11] [%] | growth [12] | growth [13] | growth [14] | growth [15] | growth [16] | growth [17] | growth [18] | growth [19] | growth [20] |
| --- | --- | --- | --- | --- | --- | --- | --- | --- | --- | --- | --- | --- | --- | --- | --- | --- | --- | --- | --- | --- |
| O=C(O)c1cn(C2CC2)c2cc(N3CCN(C(=O)N4CCOCC4)CC3)c(F)cc2c1=O | 99.5% | 99.3% | 104% | 106% | 115% | 95.5% | 89.9% | 108% | 99.8% | 110% | 115 | 114% | 88.6% | 104% | 94.6% | 97.9% | 106% | 102% | 98% | 102% |
| O=C(NCCCCO)c1cncnc1Nc1ccc2c(ccn2Cc2cccc(F)c2)c1 | 97.6% | 100% | 72.9% | 94.4% | 101% | 92.1% | 76.9% | 84.4% | 92.4% | 97.7% | 96.2 | 82.5% | 93.9% | 69.3% | 101% | 99.3% | 97.6% | 94.4% | 96.7% | 89.9% |
| Nc1ncnc2c1N=C(c1ccc(Cl)cc1)CC(c1cccc(Nc3ccnc4cc(Cl)ccc34)c1)N2 (stereo not given) | 66.8% | 87.5% | 84.1% | 70.4% | 75.6% | 44.7% | 93.8% | 84.5% | 67.5% | 66.2% | 83.2 | -0.992% (active) | 84.8% | 63.5% | 34.1% | 53.4% | 67% | 76% | 105% | 64.8% |
| CC(=O)c1sc(-c2ccc(F)cc2)cc1O | 96.4% | 103% | 98.3% | 111% | 108% | 102% | 99.2% | 97.2% | 96.7% | 116% | 97.7 | 88.5% | 99% | 127% | 111% | 97.2% | 105% | 114% | 100% | 95.1% |
| Cc1ccc(OCCOCCOCCOc2ccc(C)n(O)c2=S)c(=S)n1O | 44.9% | 29% | 40.6% | 30.3% | 17.3% | 81.1% | 22.5% | 29.9% | 40.9% | 7.96% (active) | 50.5 | 18.9% | 47% | 28.3% | 66% | 29% | 29.1% | 45.8% | 68.4% | 36% |
| Cc1cc(C(=O)CCCC(=O)c2cc(C)c(O)c(C)c2)cc(C)c1O | 99.8% | 85% | 114% | 98.9% | 112% | 82.9% | 91.1% | 104% | 93.9% | -53.1% (active) | 109 | 27.4% | 92.3% | 98.1% | 84.2% | 99% | 99.9% | 102% | 105% | 98.6% |
| COC1C(O)CC(OC2CC(OC3CC(O[C@@H]4C(=O)c5c(cc6cc(OC7CC(OC8CC(O)C(O)C(C)O8)C(O)C(C)O7)c(C)c(O)c6c5O)CC4[C@H](OC)C(=O)C(C)=O)OC(C)C3O)OC(C)C2O)OC1C (stereo not given in full) | -23.8% (active) | -10.8% (active) | -8.5% (active) | -20.1% (active) | 8.4% (active) | -6.32% (active) | -35.4% (active) | 1.9% (active) | 4.33% (active) | -47.6% (active) | 10.4 | 2.1% (active) | -30.6% (active) | 6.75% (active) | -56.3% (active) | 2.33% (active) | 0.867% (active) | -20.8% (active) | -23.4% (active) | -34.4% (active) |
| N#Cc1c(-c2ccc(Cl)cc2)nc(NN=Cc2ccc[nH]2)nc1N1CCOCC1 | 92.4% | 61.8% | 95.4% | 41.6% | 36.7% | 68.9% | 8.32% (active) | 54.4% | 23.9% | 81.6% | 84.2 | 44.2% | 88.9% | 79.7% | 63.1% | 46.2% | 58.4% | 33.4% | 101% | 105% |
